# High-throughput results: PubChem BioAssay, National Center for Advancing Translational Sciences (NCATS)
# DT40 TDP1 CPT: DT40-hTDP1 cell growth loss with CPT; chicken DT40 Tdp1-/-;hTDP1 cells + 20 nM CPT, ATP luminescence, 48 h; Potency, µM (titrated, usually from 46.2 µM), for the others: at the highest dose activity change, negative = growth inhibition, hits mostly inhibitors; 420,000 tested, 12% active; note: potency is the fitted concentration of half-maximal effect; nearly all actives have a fitted effect of over 55% in size
#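 Chicken DT40 Tdp1-/- cells stably complemented with human TDP1 were seeded at 400 cells/well in medium containing 20 nM camptothecin, exposed to pin-transferred compounds, and grown at 37 °C for at least 48 hr. Viability was read as ATP luminescence.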
# HT1080 IDH1KD tx: toxicity to HT-1080 IDH1 knockdown cells (counter line); Potency, µM (top dose mostly 46.1 µM), without a hit: at the top dose activity, negative = toxicity, hits mostly cytotoxic; HT-1080 IDH1 knockdown viability, ATP luminescence, 48 h; 360,000 tested, 2% active;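 note: potency is the fitted concentration of half-maximal effect; 0% = DMSO wells and -100% = cell-free medium wells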
#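 CellTiter-Glo luminescence after 48 h compound exposure at 37 degrees C of IDH1-knockdown HT-1080 cells in 5% FBS RPMI. %Activity scaled between DMSO wells and cell-free media wells, with curves fitted and assigned curve classes.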
# HT1080-NT tox: kills 2HG-producing HT-1080-NT fibrosarcoma cells. AID 686970. HT-1080-NT fibrosarcoma viability, CellTiter-Glo ATP luminescence, 48 h. Potency, µM (series often up to 46.1 µM), inactives show top-dose activity, negative = less viability, actives largely listed as cytotoxic. 360,000 tested, 1.6% active;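 note: NT is the 2HG producing partner of a matched IDH1 knockdown line; potency is the fitted concentration of half-maximal effect; 0% = DMSO-treated cells and -100% = media-only wells without cells; nearly all actives have a fitted effect of over 55% in size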
#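 750 cells/well, RPMI + 5% FBS; 2 h settle, compound pin-transfer, 48 h at 37 degrees C. CellTiter-Glo 10 min RT, luminescence. Normalized to DMSO and media-only wells.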
# TDP1 cell noCPT: qHTS for Inhibitors of human tyrosyl-DNA phosphodiesterase 1 (TDP1): qHTS in cells in absence of CPT; Potency, µM (top dose mostly 46.2 µM), without a hit: at the highest dose activity change, negative = growth inhibition, hits mostly inhibitors; 420,000 tested, 15% active; DT40 Tdp1-/- hTDP1 cells, no CPT, ATP luminescence, 48 h; note: potency is the fitted concentration of half-maximal effect; nearly all actives have a fitted effect of over 55% in size
#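 Readout: luminescence from CellTiter-Glo after 30 min in the dark at RT. Cells: DT40 Tdp1-/- with stable hTDP1, 400/well. Exposure: compounds alone, ≥48 hr, 37 °C.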
# IL1B secr inh: inhibitors of inflammasome signaling (IL-1 beta secretion). THP-1 LPS/ATP IL-1B secretion, AlphaLISA, 16 h; hits give low values. activity change, % at 57.5 µM. 360,000 tested, 4.7% active; in the data active = activity change below about -50%; inconclusive = mostly about -30% to -49%
#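 Secreted IL-1B measured by AlphaLISA bead assay after 16 h compound exposure of THP-1 cells; compounds (final up to 57.5 uM) added 1 h before LPS (250 ng/mL) and ATP (1.25 mM) stimulation; lower signal means less secretion.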
# * hit, by the source's call; i = inactive; ? = inconclusive; . = no result given. Most compounds without a hit are left out; they make up all but 19% or so of the library. Unless noted, calls come from the whole dose curve; as a rule, active = well fitted curve in the direction sought with a large enough effect; inconclusive = small, poorly fitted or top-dose-only effect, or another doubt; inactive = no such curve, though single readings can be large; an effect the other way counts as inactive or inconclusive. Unless noted, % is set by controls: 0 for no effect and ±100 for the full control effect.
SMILES,DT40 TDP1 CPT,HT1080 IDH1KD tx,HT1080-NT tox,TDP1 cell noCPT,IL1B secr inh
CCCC1=[N+](CC(=O)c2ccc(C)cc2)CCn2cccc21,?,-16%,-5%,18µM*,-2
CCOc1ccc2[nH]cc(C(=O)NCCCN3CCOCC3)c(=O)c2c1,19%,3%,2%,-12%,17
COc1ccc(-c2c(C)nn3c(N4CCN(Cc5ccccc5)CC4)cc(C)nc23)cc1OC,23µM*,4%,3%,23µM*,8
O=C1NN=C(c2ccc(Br)cc2)CC1c1ccc(Cl)cc1 (centres undefined),?,-14%,0%,?,-85*
CNC(=O)c1ccc(NC(=O)CC2SC(N3CCCC3)=NC2=O)cc1 (centres undefined),-2%,9%,12%,-17%,18
CC(=O)c1ccc(N2CCN(C(=O)c3ccco3)C(C)C2)c(F)c1 (centres undefined),?,6%,13%,26µM*,-5
CCCOc1ccc(C(=O)NC(=S)Nc2nc3ccccc3s2)cc1,6%,25%,3%,-13%,34
Cc1cc(F)ccc1C(O)c1ncc(-c2ccc(Oc3ccccc3)cc2)[nH]1 (centres undefined),21µM*,?,?,?,1
COc1ccc(N(Cc2ccccc2)C(=O)c2ccccc2[N+](=O)[O-])cc1,?,-5%,-10%,9.2µM*,-17
Cc1ccc(N(CC(=O)NCc2ccc(F)cc2)S(=O)(=O)c2c(C)n[nH]c2C)cc1,-5%,-4%,-1%,-8%,-8
O=C(NCCCN1CCN(c2ccccc2)CC1)c1cc2c(s1)-c1ccccc1OC2,?,.,.,23µM*,.
COc1ccc(CNc2ccnc(-c3ccc(N(C)C)cc3)n2)c(OC)c1,26µM*,.,.,?,.
CCc1ccc(N2CC(C(=O)N/N=C/c3ccccc3)CC2=O)cc1 (centres undefined),?,1%,0%,-22%,-12
Cn1cc(CCNCc2cn[nH]c2-c2ccc(-c3ccccc3)cc2)cn1,?,?,?,?,-22
Cc1ccc(OCCNC(=O)c2ccccc2OCc2c(C)noc2C)cc1,?,2%,-17%,?,0
O=C1CCCN1C(=O)CSc1ncnc2sccc12,5%,10%,4%,1%,5
O=C(C1CCCCC1)N1CCC2CC1c1cc(Cl)ccc12 (centres undefined),?,9%,8%,?,7
O=C(CSCc1ccc(Br)cc1)Nc1ccccc1C(=O)N1CCOCC1,?,13%,3%,16µM*,6
C/C(CC(=O)NC(C)(C)C)=N\NC(N)=S,?,-5%,-16%,?,18
COC(=O)c1cc(-c2c(C)oc3cc(OC)ccc3c2=O)c(C)o1,12µM*,4%,7%,18µM*,0
Cc1cccc(CN(CC(=O)N/N=C/c2ccco2)S(=O)(=O)c2ccc(Cl)cc2)c1,?,-17%,-8%,?,0
Nc1ccc(Sc2ccc([N+](=O)[O-])cc2)cc1,?,0%,-5%,?,-70*
COc1ccc(C2C(CN3CCOCC3)C(=O)N2c2ccccc2)cc1 (centres undefined),-3%,0%,8%,?,15
O=S(=O)(c1ccc(-c2ccccc2)cc1)N1CCOCC1,4%,-1%,-11%,8%,19
Cc1nnn(C23C[C@@H]4C[C@@H](CC(C(=O)N5CCN(c6ccccc6)CC5)(C4)C2)C3)n1,18µM*,19%,3%,13µM*,-6
SMILES,DT40 TDP1 CPT,HT1080 IDH1KD tx,HT1080-NT tox,TDP1 cell noCPT,IL1B secr inh
C/C=N/NC(=O)c1cc(Br)ccc1O,-5%,-9%,-4%,-17%,8
Cc1ccccc1-c1nc2ccc(Cl)cc2c(=O)n1O,-16%,-10%,-13%,?,9
CC(C)c1[nH]nc2c1C(C1C=CCCC1)C(C#N)=C(N)O2 (centres undefined),16µM*,?,?,13µM*,-88*
COC(=O)c1c(N2C(=O)[C@H]3[C@@H](C2=O)[C@]2(C(=O)Nc4c2ccc(C)c4C)N2CCC[C@@H]32)sc(C)c1C,18µM*,-21%,-18%,16µM*,-10
COc1ccc(OC)c(S(=O)(=O)Nc2ccc(C(N)=O)cc2)c1,-29%,10%,10%,-13%,2
Cc1c(C=O)ccc(N(C)C)c1C,12%,.,.,-11%,.
CN1CCN(C2=C(Cl)C(=O)C(c3cnc(N4CCCCC4)s3)=C(Cl)C2=O)CC1,2.1µM*,?,-12%,1.6µM*,0
COc1cccc(CNC(=O)CCC2CCCN(Cc3ccc4c(c3)CCO4)C2)c1 (centres undefined),-4%,-1%,-11%,-6%,-13
Cc1ccc(NC(=S)NC(=O)C2CCCC2)cc1C,?,-1%,4%,?,6
CC(C)C[C@H](NC(=O)c1nc[nH]c1C(=O)NCCCCCNC(=O)OC(C)(C)C)C(=O)OC(C)(C)C,?,?,?,18µM*,-3
